Among the data in publication PMC7862700, “An all-to-all approach to the identification of sequence-specific readers for epigenetic DNA modifications on cytosine” are binding signal values, retold here.

What all share (experiment): DAPPL (digital affinity profiling via proximity ligation, sequencing); 10 mM Tris-HCl pH 7.5, 50 mM NaCl, 1 mM DTT, 4% glycerol, room temperature, 30 min; GST-TFs on glutathione beads, 16-mer random dsDNA library, 0.1% formaldehyde crosslink after washing; high values mean tight binding
Details in all cases: protein: recombinant; tags: N-terminal GST; dsDNA, one strand shown

Assay [1] deals with T1, FLI1 (Homo sapiens, UniProt Q01543 1-452).
T1 sequence: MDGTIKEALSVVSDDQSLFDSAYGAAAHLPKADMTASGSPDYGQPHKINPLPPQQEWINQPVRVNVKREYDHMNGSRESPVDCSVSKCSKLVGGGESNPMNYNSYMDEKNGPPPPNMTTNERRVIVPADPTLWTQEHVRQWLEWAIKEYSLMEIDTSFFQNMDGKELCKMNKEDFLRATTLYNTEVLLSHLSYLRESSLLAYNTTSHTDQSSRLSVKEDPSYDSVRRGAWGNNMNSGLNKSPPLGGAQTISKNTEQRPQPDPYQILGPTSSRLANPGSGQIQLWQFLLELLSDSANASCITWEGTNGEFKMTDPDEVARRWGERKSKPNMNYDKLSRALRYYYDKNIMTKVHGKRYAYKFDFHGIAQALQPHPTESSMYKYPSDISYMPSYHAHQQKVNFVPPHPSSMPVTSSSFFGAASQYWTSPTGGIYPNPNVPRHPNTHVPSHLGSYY
A digest of the protocol:
(§1)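 Pools were built from human transcription factors expressed in yeast as GST fusions, captured on glutathione beads and DNA-barcoded, along with a tag-only sample. Incubation with 200 nmole of a 16-mer random double-stranded DNA library lasted 30 min at room temperature in Tris/NaCl/DTT/glycerol buffer, and was followed by washing, 0.1% formaldehyde crosslinking, proximity ligation, PCR amplification and Illumina NextSeq500 sequencing. Binding signal is the quotient of each hexamer's read frequency for a factor and its frequency for the tag-only sample.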

Assay [2] deals with T2, ELK1 (Homo sapiens, UniProt P19419 1-428).
T2 sequence: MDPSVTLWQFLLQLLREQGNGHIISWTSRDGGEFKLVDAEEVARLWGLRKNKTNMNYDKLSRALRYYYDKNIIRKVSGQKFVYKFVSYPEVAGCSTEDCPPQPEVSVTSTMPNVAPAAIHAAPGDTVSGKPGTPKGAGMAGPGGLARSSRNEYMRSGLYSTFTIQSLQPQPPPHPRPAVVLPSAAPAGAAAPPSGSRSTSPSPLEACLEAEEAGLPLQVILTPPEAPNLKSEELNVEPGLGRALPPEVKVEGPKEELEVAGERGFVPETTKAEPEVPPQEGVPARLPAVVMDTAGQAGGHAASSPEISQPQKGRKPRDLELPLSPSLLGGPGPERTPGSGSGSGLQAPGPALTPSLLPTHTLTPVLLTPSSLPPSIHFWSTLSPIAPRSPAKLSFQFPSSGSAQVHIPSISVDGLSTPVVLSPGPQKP
A digest of the protocol: as §1

The target in assay [3] is T3, GABPA (Homo sapiens, UniProt Q06546 1-454).
T3 sequence: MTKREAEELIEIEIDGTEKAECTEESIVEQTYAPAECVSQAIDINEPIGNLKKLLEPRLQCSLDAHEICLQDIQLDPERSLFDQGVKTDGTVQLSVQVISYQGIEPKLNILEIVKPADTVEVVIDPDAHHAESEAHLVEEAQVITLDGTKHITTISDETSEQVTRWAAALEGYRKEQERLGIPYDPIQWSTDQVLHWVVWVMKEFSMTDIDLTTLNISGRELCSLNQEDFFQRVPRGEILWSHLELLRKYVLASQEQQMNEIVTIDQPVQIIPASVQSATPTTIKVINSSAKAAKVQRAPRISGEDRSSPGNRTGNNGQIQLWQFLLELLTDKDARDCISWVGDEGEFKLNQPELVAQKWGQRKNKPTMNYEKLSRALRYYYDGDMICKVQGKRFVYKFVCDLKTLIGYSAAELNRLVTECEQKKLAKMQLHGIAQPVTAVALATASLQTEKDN
A digest of the protocol: as §1

The target in assay [4] is T4, ERG (Homo sapiens, UniProt P11308 1-479).
T4 sequence: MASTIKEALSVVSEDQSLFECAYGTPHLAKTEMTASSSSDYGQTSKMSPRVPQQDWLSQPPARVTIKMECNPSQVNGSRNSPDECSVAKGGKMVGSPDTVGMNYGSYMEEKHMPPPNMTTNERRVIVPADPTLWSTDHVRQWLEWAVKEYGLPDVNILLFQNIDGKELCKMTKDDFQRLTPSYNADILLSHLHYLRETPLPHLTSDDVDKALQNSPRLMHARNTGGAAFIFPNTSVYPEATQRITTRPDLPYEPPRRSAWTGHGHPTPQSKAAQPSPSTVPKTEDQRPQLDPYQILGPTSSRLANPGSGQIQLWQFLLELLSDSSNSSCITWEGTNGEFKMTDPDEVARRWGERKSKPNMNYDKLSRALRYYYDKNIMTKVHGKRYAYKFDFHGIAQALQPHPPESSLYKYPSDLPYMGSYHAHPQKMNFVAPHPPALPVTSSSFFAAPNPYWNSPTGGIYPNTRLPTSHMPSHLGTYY
A digest of the protocol: as §1

The target of assay [5] is ELF1 (Homo sapiens, UniProt P32519 1-619). A digest of the protocol:
as §1

Assay [6] deals with T5, EHF (Homo sapiens, UniProt Q9NZC4 1-300).
T5 sequence: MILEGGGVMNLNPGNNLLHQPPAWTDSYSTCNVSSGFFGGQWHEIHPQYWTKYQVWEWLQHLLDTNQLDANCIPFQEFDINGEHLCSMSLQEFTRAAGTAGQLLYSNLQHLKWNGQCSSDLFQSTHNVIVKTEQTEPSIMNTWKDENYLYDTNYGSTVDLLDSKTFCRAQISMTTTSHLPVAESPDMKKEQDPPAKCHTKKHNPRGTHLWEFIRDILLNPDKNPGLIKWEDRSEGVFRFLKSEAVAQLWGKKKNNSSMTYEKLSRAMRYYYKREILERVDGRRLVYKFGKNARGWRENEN
A digest of the protocol:
as §1

Assay [7] addresses SPI1 (Homo sapiens, UniProt P17947 1-270). An outline of the steps:
as §1

In assay [8] the target is SPIB (Homo sapiens, UniProt Q01892 1-262). An outline of the steps:
as §1

The target in assay [9] is T6, ELK3 (Homo sapiens, UniProt P41970 1-407).
T6 sequence: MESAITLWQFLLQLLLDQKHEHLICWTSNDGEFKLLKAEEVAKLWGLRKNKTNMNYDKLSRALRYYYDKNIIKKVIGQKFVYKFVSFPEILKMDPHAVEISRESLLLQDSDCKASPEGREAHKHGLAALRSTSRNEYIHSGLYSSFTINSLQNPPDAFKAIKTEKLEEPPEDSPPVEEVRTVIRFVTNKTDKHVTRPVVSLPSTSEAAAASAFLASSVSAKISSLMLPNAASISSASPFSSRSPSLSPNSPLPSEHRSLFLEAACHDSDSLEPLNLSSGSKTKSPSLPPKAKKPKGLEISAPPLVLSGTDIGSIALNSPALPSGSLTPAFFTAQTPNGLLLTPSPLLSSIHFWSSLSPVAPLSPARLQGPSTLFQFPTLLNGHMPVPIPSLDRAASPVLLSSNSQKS
An outline of the steps:
as §1

Chain of ELF1 (P32519 whole entry): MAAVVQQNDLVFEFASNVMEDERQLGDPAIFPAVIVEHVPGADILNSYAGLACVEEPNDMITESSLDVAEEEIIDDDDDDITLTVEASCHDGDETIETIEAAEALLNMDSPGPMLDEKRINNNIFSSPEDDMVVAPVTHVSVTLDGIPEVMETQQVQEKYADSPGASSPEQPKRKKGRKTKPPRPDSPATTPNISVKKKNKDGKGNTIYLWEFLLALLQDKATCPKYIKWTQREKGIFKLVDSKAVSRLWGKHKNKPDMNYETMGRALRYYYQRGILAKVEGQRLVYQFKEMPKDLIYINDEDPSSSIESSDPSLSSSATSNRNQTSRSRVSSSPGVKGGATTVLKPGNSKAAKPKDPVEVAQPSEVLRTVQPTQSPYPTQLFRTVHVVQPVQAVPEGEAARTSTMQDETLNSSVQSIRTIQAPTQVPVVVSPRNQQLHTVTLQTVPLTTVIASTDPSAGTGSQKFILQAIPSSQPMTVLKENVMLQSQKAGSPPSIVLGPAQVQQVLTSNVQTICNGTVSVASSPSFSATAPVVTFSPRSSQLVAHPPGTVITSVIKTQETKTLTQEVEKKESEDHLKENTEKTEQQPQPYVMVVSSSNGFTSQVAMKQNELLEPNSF
Chain of SPIB (Q01892 whole entry): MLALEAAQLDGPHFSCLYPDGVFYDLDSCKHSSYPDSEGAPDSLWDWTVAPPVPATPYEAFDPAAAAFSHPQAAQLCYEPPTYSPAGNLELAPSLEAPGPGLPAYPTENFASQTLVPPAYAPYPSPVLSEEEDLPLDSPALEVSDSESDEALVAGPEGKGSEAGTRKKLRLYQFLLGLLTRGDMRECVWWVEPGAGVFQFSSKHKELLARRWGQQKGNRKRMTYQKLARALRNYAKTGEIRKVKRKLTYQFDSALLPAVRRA

For the sequence ACATCT, the binding signal in assay [1] is 1.39 fold enrichment (6-mer frequency, TF over GST control); in assay [2], 1.35 fold enrichment (6-mer frequency, TF over GST control); in assay [3], 1.35 fold enrichment (6-mer frequency, TF over GST control); in assay [4], 1.34 fold enrichment (6-mer frequency, TF over GST control); in assay [5], 1.38 fold enrichment (6-mer frequency, TF over GST control); in [6], 1.3 fold enrichment (6-mer frequency, TF over GST control). In addition, the binding signal in assay [7] was 1.4 fold enrichment (6-mer frequency, TF over GST control); in [8], 1.27 fold enrichment (6-mer frequency, TF over GST control); in assay [9] it was 1.44 fold enrichment (6-mer frequency, TF over GST control).
Consider CTCTAT, for which the binding signal in assay [1] was 1.09 fold enrichment (6-mer frequency, TF over GST control); in assay [2], 1.22 fold enrichment (6-mer frequency, TF over GST control); in assay [3], 1.2 fold enrichment (6-mer frequency, TF over GST control); in assay [4] it was 1.17 fold enrichment (6-mer frequency, TF over GST control); in assay [5] it was 1.22 fold enrichment (6-mer frequency, TF over GST control); in assay [6], 1.09 fold enrichment (6-mer frequency, TF over GST control). Moreover, the binding signal in assay [7] is 1.16 fold enrichment (6-mer frequency, TF over GST control); in assay [8] it was 1.17 fold enrichment (6-mer frequency, TF over GST control); in assay [9], 1.11 fold enrichment (6-mer frequency, TF over GST control).
TTACTA: the binding signal in assay [1] was 1.34 fold enrichment (6-mer frequency, TF over GST control); in assay [2] it was 1.31 fold enrichment (6-mer frequency, TF over GST control); in [3], 1.36 fold enrichment (6-mer frequency, TF over GST control); in assay [4] it was 1.33 fold enrichment (6-mer frequency, TF over GST control); in assay [5], 1.28 fold enrichment (6-mer frequency, TF over GST control); in [6] it was 1.23 fold enrichment (6-mer frequency, TF over GST control). For the same sequence, the binding signal in assay [7] is 1.27 fold enrichment (6-mer frequency, TF over GST control); in assay [8], 1.36 fold enrichment (6-mer frequency, TF over GST control); in [9], 1.31 fold enrichment (6-mer frequency, TF over GST control).
Take ATGCTC: the binding signal in [1] was 1.43 fold enrichment (6-mer frequency, TF over GST control); in [2], 1.31 fold enrichment (6-mer frequency, TF over GST control); in [3] it was 1.36 fold enrichment (6-mer frequency, TF over GST control); in assay [4] it was 1.34 fold enrichment (6-mer frequency, TF over GST control); in assay [5], 1.36 fold enrichment (6-mer frequency, TF over GST control); in [6] it was 1.34 fold enrichment (6-mer frequency, TF over GST control). The binding signal was 1.41 fold enrichment (6-mer frequency, TF over GST control) in assay [7]; 1.35 fold enrichment (6-mer frequency, TF over GST control) in assay [8]; 1.27 fold enrichment (6-mer frequency, TF over GST control) in assay [9].
For GATGCT, the binding signal was 1.18 fold enrichment (6-mer frequency, TF over GST control) in assay [1]; 1.11 fold enrichment (6-mer frequency, TF over GST control) in assay [2]; 1.14 fold enrichment (6-mer frequency, TF over GST control) in assay [3]; 1.12 fold enrichment (6-mer frequency, TF over GST control) in [4]; 1.12 fold enrichment (6-mer frequency, TF over GST control) in [5]; 1.25 fold enrichment (6-mer frequency, TF over GST control) in assay [6]. In addition, the binding signal in [7] was 1.23 fold enrichment (6-mer frequency, TF over GST control); in assay [8], 1.22 fold enrichment (6-mer frequency, TF over GST control); in assay [9] it was 1.2 fold enrichment (6-mer frequency, TF over GST control).
In the case of CTTTGG, the binding signal in assay [1] is 1.15 fold enrichment (6-mer frequency, TF over GST control); in assay [2], 1.12 fold enrichment (6-mer frequency, TF over GST control); in [3], 1.21 fold enrichment (6-mer frequency, TF over GST control); in assay [4], 1.07 fold enrichment (6-mer frequency, TF over GST control); in assay [5] it was 1.17 fold enrichment (6-mer frequency, TF over GST control); in [6] it was 1.11 fold enrichment (6-mer frequency, TF over GST control). Further, the binding signal is 1.21 fold enrichment (6-mer frequency, TF over GST control) in assay [7]; 1.04 fold enrichment (6-mer frequency, TF over GST control) in [8]; 1.13 fold enrichment (6-mer frequency, TF over GST control) in [9].
As to TATCTT, the binding signal is 1.46 fold enrichment (6-mer frequency, TF over GST control) in assay [1]; 1.31 fold enrichment (6-mer frequency, TF over GST control) in assay [2]; 1.38 fold enrichment (6-mer frequency, TF over GST control) in assay [3]; 1.26 fold enrichment (6-mer frequency, TF over GST control) in assay [4]; 1.36 fold enrichment (6-mer frequency, TF over GST control) in assay [5]; 1.3 fold enrichment (6-mer frequency, TF over GST control) in assay [6]. For the same sequence, the binding signal in assay [7] was 1.3 fold enrichment (6-mer frequency, TF over GST control); in assay [8], 1.28 fold enrichment (6-mer frequency, TF over GST control); in [9], 1.24 fold enrichment (6-mer frequency, TF over GST control).
